The text below walks through data of PubChem BioAssay (NCI).

Where “and” joins values, the source holds several entries; their conditions need not be identical. Identical values can stand only once. About 79,000 compounds went through this panel and 15% of them were active in at least one assay; those are over-represented in the sample as a whole. Calls of active or inactive are those of the source. No stated cut-off is given here; in the data, active means growth inhibition above about 70%; inactive means the rest.

A short description of the experiment: NCI Yeast Anticancer Drug Screen. Data for the rad50 strain (AID 155).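 Further: 0% = growth of vehicle-only cultures of the same strain.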 The following applies: S. cerevisiae rad50 strain growth inhibition, active compounds read high; at 50.0 µM unless noted. An outline of the steps:
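Compounds were tested on a yeast strain with an engineered DNA damage repair alteration; the reported value is growth inhibition normalised to vehicle treatment.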
In the case of `Clc1cccc(Cl)c1C1SCc2nc3cc4ccccc4cc3n21` (centres undefined), the growth inhibition was -1.8% (inactive). In the case of `COc1ccc(C(=O)/C=C/N)c(OC)c1`, the growth inhibition was 17.3% (inactive). With `O=C1N=C2Sc3ccc4ccccc4c3N2C1=O` the figure was 21.2% (inactive); with `COC1C(O)C(n2ncc3c(SC)nc(SC)nc32)OC1C(O)CO` (centres undefined), 16.3% (inactive); with `CCNC(=O)CCCC(=O)OC`, 9.75% (inactive).

Regarding `Cc1ccc2nc(=O)c3cccnc3n2c1`, the growth inhibition was 25.9% (inactive). Consider `S=C(Nc1ccc2c(c1)oc1ccccc12)c1cccs1`, for which the growth inhibition is 35.1% (inactive). Take `O=C1C(N2CCCCC2)=C(c2ccccc2)c2ccccc21`: the growth inhibition is 5.1% (inactive).

With `CCOC(=O)CNC(=O)SCc1ccccc1`, the growth inhibition was -12.4% (inactive). On to `OCCN1CCCCCCC1`, for which the growth inhibition is -2% (inactive) and 0.2% (inactive).

In the case of `Cc1cc(C(=O)O)c(C(=O)O)c(Cl)n1`, the growth inhibition is -9.15% (inactive).

On to `CC(=O)N(C(=O)CC(=O)NNCc1ccccc1Cl)c1ccc(Cl)cc1`, for which the growth inhibition is -11.4% (inactive). With `NC(=O)c1ccc(-c2csc(=S)[nH]2)s1` the figure was -1.9% (inactive); with `O=C1CCC(=O)N1N1C(=O)CCC1=O`, -9.65% (inactive); with `O=[N+]([O-])c1ccc(-n2nnc(C3=NCCCN3)c2-c2ccc(Cl)cc2)cc1`, -11.3% (inactive). With `Clc1nc(-c2ccccc2)ns1` the figure was 1.9% (inactive). On to `CC1(C)SC(c2ccccc2)SC(c2ccccc2)S1` (centres undefined), for which the growth inhibition was 13.7% (inactive). With `CS(=O)(=O)Nc1c(-c2ccccc2)oc2ccccc2c1=O` the figure was -12.1% (inactive); with `COc1cc(CNc2ccccc2)ccc1O`, -15.2% (inactive); with `CC(=O)Oc1cccc2c1C(=O)c1c(OC(C)=O)cc(C)cc1C2=O`, 10.8% (inactive). For `CC(C)C1Oc2ccc(Br)cc2C1O` (centres undefined), the growth inhibition is 11.2% (inactive). For the molecule `NC(=S)/N=C(/c1nc2ccc(Cl)cc2[nH]c1=O)C(O)c1ccccc1Cl` (centres undefined), the growth inhibition is -2.85% (inactive).

On to `CC1=CP(=O)(c2ccccc2)CC1` (centres undefined) (tested in a mixture with another compound), for which the growth inhibition is -12.2% (inactive). Turning to `CC(=O)c1ccc(Cl)cc1Cl`, the growth inhibition was -12.4% (inactive).

On to `CCOC(=O)CSc1nc(-c2ccccc2)c(C#N)c(=O)[nH]1`, for which the growth inhibition is 3.05% (inactive).

As for `CN1CCC(O)CC1`, the growth inhibition was 7.6% (inactive). Consider `O=C(Cc1nc2ccccc2s1)C(=O)Nc1cccc(C(F)(F)F)c1`, for which the growth inhibition is -4.95% (inactive). For the molecule `CCC1=CCN(c2ccccn2)OC1c1ccc(OC)cc1` (centres undefined), the growth inhibition was 32.6% (inactive).

On to `CCOC(=O)c1cccc(N)c1C(=O)OCCN(CC)CC`, for which the growth inhibition is 1.65% (inactive). With `CC(=O)Oc1c(I)cc(Cc2nc(C)oc2C)cc1I` the figure was -41.1% (inactive); with `NC1N=Nc2ccccc21` (centres undefined), 0.05% (inactive).

With `Cc1cc(N(CCC#N)CCC#N)ccc1/C=N/NC(=O)c1ccccc1`, the growth inhibition was 6.1% (inactive). For `CC/C(=N/NC(N)=O)c1ccc(C)cc1`, the growth inhibition is -11.9% (inactive). Under `CC[O-].CC[O-].CN(C)c1ccc([O-])cc1.CN(C)c1ccc([O-])cc1.[Ti+4]` stands -29.9% (inactive); under `CC(=O)OCC(C)(O)C#N` (centres undefined), -19.8% (inactive); under `CC(=NCCCCN=C(C)c1cc(O)cc(Br)c1O)c1cc(O)cc(Br)c1O.[Co]`, 17.9% (inactive). Under `O=C1c2ccccc2C(=O)N1c1ccc(OCCN2CCCCC2)cc1` stands 11.8% (inactive); under `CCOc1c(N=Nc2ccc(Cl)cc2Cl)c(C)nn1C(=S)SC`, 41.4% (inactive). Under `NC(=O)C1CC1` stands -9.4% (inactive).
